This is part of a sample that, as a whole, favours compounds with a hit. Of some 83,000 tested, about 20% had one in any assay.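 96-well plates, one dose, 48 hours. Percent growth reported; active if below 10.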 Unmarked numbers belong to inactive results. Active and inactive are the calls of the source.

What all share (test): NCI-60 one-dose screen, 48 h (100 = growth as untreated, 0 = no growth, -100 = all killed)
Holding throughout (details): 10 µM

Assay [1] has as its system RPMI-8226 leukemia.
Assay [2] relates to OVCAR-8 ovarian.
For assay [3], the system named is OVCAR-5 ovarian.
Assay [4] has as its system OVCAR-4 ovarian.
Assay [5] has as its system SK-OV-3 ovarian.
In assay [6] the test system is IGROV1 ovarian.
In assay [7] the test system is OVCAR-3 ovarian.
Assay [8] concerns HS 578T breast.
Assay [9] relates to NCI/ADR-RES ovarian.
For assay [10], the system named is T-47D breast.

For `COc1ccc(/C=C/C(=O)Nc2ccc(-c3nc4ccc(F)cc4s3)cc2)cc1`, the growth in assay [1] was 75.4%; in assay [2] it was 103%; in assay [3], 112%; in assay [4], 83.2%; in [5], 114%; in [6], 104%. Further, the growth in assay [7] was 113%; in assay [8], 111%; in assay [9], 111%; in assay [10], 91%.
Consider `CC(C)(C)c1cc(Br)cc(C(C)(C)C)c1O`, for which the growth is 93.9% in [1]; 103% in assay [2]; 111% in [3]; 112% in assay [4]; 101% in [5]; 115% in assay [6]. Also, the growth was 108% in [7], 120% in assay [8], 107% in assay [9] and 99.8% in assay [10].
On to `O=S(=O)(NCCNc1nccc(-c2c(-c3ccc(F)cc3)nc3sccn23)n1)c1ccc2ccccc2c1`, for which the growth in assay [1] is 60.2%; in assay [2], 69.6%; in assay [3], 130%; in [4] it was 96.2%; in [5], 85.2%; in assay [6], 49.4%. The growth is 87.9% in [7], 111% in [8], 84.4% in [9] and 61.9% in assay [10].
As to `CCN1CCCC1CNC(=O)c1ncc(-c2ccc(C(F)(F)F)cc2)c(NC2CCCCCC2)n1` (stereo not given), the growth in [1] is 58.9%; in assay [2], 74%; in assay [3], 101%; in [4], 78%; in assay [5], 89.9%; in assay [6] it was 77%. The growth in [7] is 79.5%; in [8], 92.1%; in assay [9], 89.7%; in assay [10] it was 78.9%.
For the compound `COc1ccc(/C=C/C(C)=N/OCC(=O)O)cc1`, the growth is 102% in [1]; 105% in [2]; 109% in [3]; 106% in assay [4]; 101% in [5]; 106% in [6]. Also, the growth in assay [7] is 113%; in assay [8], 113%; in assay [9], 106%; in assay [10], 93.5%.
Take `CC/C(=C(/c1ccc(OCCN(C)C)cc1)c1ccc(OC(=O)CCCCC(=O)c2c(C)[nH]c(/C=C3\N=C(c4ccc[nH]4)C=C3OC)c2C)cc1)c1ccccc1`: the growth is 25.4% in [1]; 72.5% in assay [2]; 91.3% in assay [3]; 55% in assay [4]; 81.4% in [5]; 85.4% in assay [6]. Moreover, the growth in assay [7] was 80.1%; in [8] it was 33.8%; in assay [9], 71.7%; in [10] it was 25.2%.
`COc1cc(-c2cc(C(=O)N3CCN(C(=O)c4ccccc4NCc4ccco4)CC3)nc3cc(-c4ccccc4)nn23)cc(OC)c1OC`: the growth is 21.3% in [1]; 39.5% in [2]; 64.1% in assay [3]; 68.6% in assay [4]; 27.3% in assay [5]; 23% in assay [6]. In addition, the growth in assay [7] was -37.8% (active); in [8], 36.5%; in assay [9] it was 6.24% (active); in assay [10], 50.9%.
Consider `O=C(N/N=C\c1cc(Cl)ccc1[N+](=O)[O-])c1ccco1`, for which the growth was 109% in assay [1]; 101% in assay [2]; 118% in assay [3]; 105% in [4]; 130% in assay [5]; 127% in assay [6]. Also, the growth in assay [7] was 107%; in assay [8] it was 100%; in assay [9], 100%; in assay [10], 83.7%.
As to `CC[C@H]1CCC/C=C/[C@@H]2C[C@H](O)C[C@H]2[C@H](O)/C=C/C(=O)O1`, the growth was -3.82% (active) in [1]; 0.0361% (active) in [2]; 7.93% (active) in [3]; 29% in assay [4]; 21.3% in [5]; -2.68% (active) in assay [6]. Besides, the growth was -58.5% (active) in assay [7], 13.7% in assay [8], 2.15% (active) in assay [9] and -81.1% (active) in [10].
Turning to `O=C1/C(=C\c2ccc(F)cc2)CN(C(=O)c2ccccc2F)C/C1=C\c1ccc(F)cc1`, the growth in assay [1] was -35.8% (active); in assay [2] it was 1.61% (active); in [3], 21.6%; in assay [4] it was -5.48% (active); in assay [5], 11.1%; in [6] it was -38.4% (active). The growth is -29.8% (active) in assay [7], 11.8% in assay [8], 11.5% in [9] and 40.1% in assay [10].
With `COc1ccc(-c2nc3ncccn3c2-c2nnc(-c3ccc(F)cc3)o2)cc1`, the growth is 95.9% in assay [1]; 92.4% in assay [2]; 98.1% in assay [3]; 96.6% in [4]; 107% in assay [5]; 110% in [6]. Besides, the growth is 103% in assay [7], 96% in [8], 93.7% in assay [9] and 98.2% in [10].
With `O=C(Nc1cccc(-n2cc(-c3ccncc3)c(-c3ccc(O)c(Cl)c3)n2)c1)Nc1ccc(Cl)c(Cl)c1`, the growth in assay [1] was -30.8% (active); in [2] it was -24.9% (active); in assay [3], 31.4%; in assay [4] it was 13.8%; in assay [5] it was 19%; in assay [6] it was -0.387% (active). In addition, the growth is -16.5% (active) in [7], -0.243% (active) in assay [8], 17.9% in assay [9] and -3.41% (active) in assay [10].
In the case of `CC1(C)OC2=C(CC1Br)C(=O)C(=O)c1ccccc12` (stereo not given), the growth in assay [1] was -28.1% (active); in assay [2] it was -46.4% (active); in [3], -80.5% (active); in assay [4], -99.4% (active); in assay [5] it was 77.8%; in assay [6], -80.2% (active). The growth in assay [7] was -96.5% (active); in assay [8], 8.65% (active); in assay [9] it was -44.7% (active); in [10], -45.4% (active).
Take `CCCCCCN1CCN(Cc2ccc(N(CC)CC)cc2)C(=O)C1=O`: the growth was 4.35% (active) in assay [1]; 28.3% in assay [2]; 58.8% in assay [3]; 54.6% in assay [4]; 32.5% in assay [5]; 32.1% in [6]. The growth in [7] was 5.54% (active); in [8], 20.6%; in assay [9], 0.986% (active); in assay [10], 25.5%.
Consider `CCN(CC)CCC(CNc1c(C)cnc2cc(Cl)ccc12)c1ccc(Cl)c(Cl)c1` (stereo not given), for which the growth in assay [1] was 24.5%; in assay [2], 65.7%; in assay [3], 58.3%; in assay [4] it was 63.6%; in assay [5] it was 84.1%; in [6], 33.2%. Further, the growth is 77% in assay [7], 72.3% in assay [8], 63.7% in [9] and 65.4% in assay [10].
`N#Cc1ncc(-c2cc(F)c(F)c(F)c2)c(NC2CCCCCC2)n1`: the growth in assay [1] is 81.1%; in assay [2], 96.2%; in assay [3] it was 104%; in assay [4], 77.8%; in assay [5], 88.3%; in assay [6], 93.5%. For the same compound, the growth in assay [7] was 100%; in assay [8], 73.3%; in assay [9], 95.3%; in assay [10], 72.6%.
With `COc1ccc2c(c1)N(CCO)C1=C(C(=O)OC1)C2c1cc(OC)c(OC)c(OC)c1` (stereo not given), the growth in assay [1] is 18.7%; in [2], 7.94% (active); in assay [3], 39.8%; in assay [4], 51%; in assay [5] it was 20.6%; in assay [6] it was 9.98% (active). In addition, the growth in assay [7] is -53.2% (active); in assay [8], -6.85% (active); in assay [9] it was -14.7% (active); in [10], 71.9%.
On to `FC(F)(F)c1ccc(-c2cnc(-n3cc(COCCN4CCCCC4)nn3)nc2NC2CCCCCC2)cc1`, for which the growth was -29.1% (active) in assay [1]; 54.7% in assay [2]; 67.9% in [3]; 39.9% in [4]; 56.8% in assay [5]; 36.7% in assay [6]. For the same compound, the growth was 37.1% in assay [7], 61.3% in [8], 70.6% in assay [9] and 30.5% in [10].
`N=C(N)c1ccc(-c2ccc(-c3ccccc3)o2)nc1`: the growth in [1] was 38.6%; in assay [2], 92.6%; in [3] it was 85%; in assay [4], 75.3%; in assay [5] it was 100%; in assay [6], 95.7%. Besides, the growth is 106% in [7], 131% in [8], 100% in [9] and 81.5% in assay [10].

(Values after PubChem BioAssay (NCI).)
